Screening data as filed in PubChem.
Nrf2 activator: Nrf2 pathway activation; AREc32 ARE-luciferase reporter (MCF7-derived line), luminescence, 24 h; Potency, µM (top dose mostly 46.1 µM), usual class: activators; 410,000 tested, 0.31% active; AID 624171; further: nearly all actives have a fitted effect of over 65% in size
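Luminescent ARE reporter assay in AREc32_Fluc cells: overnight plating at 37 deg C, 24 hr compound incubation, Steady-Glo added, 30 min RT before reading.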
A549 viability: A549 cytotoxicity, counter-screen for Nrf2 inhibitors | 390,000 tested, 0.16% active | A549 ARE-Fluc cells, CellTiter-Fluor viability, 18-24 h | AID 504648 | Potency, µM (titrated, usually from 46 µM), most hits filed as inhibitors
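Cytotoxicity counterscreen: CellTiter-Fluor fluorescence was measured in A549 ARE_Fluc cells after 18-24 h of compound exposure in a concentration series. The subsequent BugLite luminescent read reports ARE-luciferase activity.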
BRCA1 expr up: increases BRCA1 expression. 380,000 tested, 1.1% active. Potency, µM (top dose mostly 46.1 µM), usual class: activators. AID 624202. MCF7-BRCA1-FFLuc reporter, luminescence, 48 h; response scale: scaled: vehicle 0%, 10 µM genistein 100%; further: nearly all actives have a fitted effect of over 80% in size
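Luminescence from a BRCA1-driven firefly luciferase in MCF7 cells was read after 48 h compound exposure at 37 C. Data normalized against DMSO and a 10microM genistein activation control, then curve-fitted across the titration.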
p53 reactivation: mutant p53 re-activation in reporter cells | H1299 p53-A138V BP100-luciferase reporter, luminescence, 24 h | Potency, µM (top dose mostly 92.2 µM), most hits filed as activators | 320,000 tested, 0.063% active | AID 504706; further: nearly all actives have a fitted effect of over 45% in size
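p53-null H1299 cells stably carrying temperature-sensitive p53-A138V and a BP100-luciferase reporter were pinned with compounds (4-point, 1:5 series) and held 24 hrs at 37 deg C. Luminescence was read 10 min after detection reagent.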
Nrf2 inh: blocks Nrf2 signaling; A549 ARE-Fluc reporter, luciferase luminescence, 18-24 h; Potency, µM (doses to about 46 µM), usual class: inhibitors; 360,000 tested, 2.1% active; AID 504444; further: nearly all actives have a fitted effect of over 60% in size
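A549 ARE_Fluc cells, 5000/well, 5% FBS OPTI-MEM; compounds in dose-response, 18-24 h at 37 °C/5% CO2; CellTiter-Fluor viability read (Ex 405/Em 525), then BugLite luciferase luminescence = Nrf2 activity.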
IL2 activator: activates IL-2 in a cell-based reporter assay. IL-2 activation reporter assay, cell-based qHTS; stimulated with anti-CD3/CD4/CD28 beads; in transgenic mouse T cells. activation, % (series mostly up to about 46 µM). 360,000 tested, 0.065% active; in the data active means activation above about 50%; inconclusive means mostly about 30% to 49%
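Unstimulated transgenic mouse T cells, 750 per well, received compound and, after 60 minutes, anti-CD3/anti-CD4 bead plus anti-CD28 stimulation. EGFP and DsRed were quantified after 18 hours.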
Large screens that a line does not name were inactive. Shown are actives, neighbours in structure and some others; about 3.2% of the full set was active somewhere. Unless noted, the call rests on the fitted dose curve; in most records, active means well fitted curve in the direction sought with a large enough effect; inconclusive means small, poorly fitted or top-dose-only effect, or another doubt; inactive means no such curve, though single readings can be large; an effect the other way counts as inactive or inconclusive.

COc1cc(C#Cc2c(C=O)n(C)c3ccccc23)cc(OC)c1	IL2 activator 51
O=C(NC1CCCCCC1)c1c2c(nc3ccccc13)CCN(Cc1ccccc1)C2	Nrf2 inh inconclusive
CCn1cnc2cc(NCc3ccc(OC)cc3)ccc21	BRCA1 expr up inconclusive, p53 reactivation inconclusive, Nrf2 inh inconclusive
O=C(Cc1nnc(-c2nc3ccccc3[nH]2)o1)Nc1cc(C(F)(F)F)ccc1Cl	none (no result: Nrf2 activator, BRCA1 expr up, p53 reactivation, IL2 activator)
Clc1cccc(Cl)c1CON/C=N/c1ncnc2sccc12	Nrf2 inh inconclusive
Cc1cc2c(s1)c1cnn(Cc3cccc4cccnc34)c(=O)c1n2C	none (no result: Nrf2 activator, BRCA1 expr up, p53 reactivation, IL2 activator)
CN(C)C(CNC(=O)c1cc(-c2ccco2)nc2ccccc12)c1ccccc1 (stereo unspecified)	Nrf2 activator 13µM, Nrf2 inh inconclusive
Clc1cccc(CNc2ncnc3nc[nH]c23)c1	none (no result: Nrf2 activator, A549 viability, p53 reactivation, Nrf2 inh, IL2 activator)
CC1CC(C)CN(C(=O)C(C)N2CCN(S(=O)(=O)c3ccc(C(F)(F)F)cc3)CC2)C1 (stereo unspecified)	A549 viability inconclusive, Nrf2 inh 18µM (no result: p53 reactivation)
Cc1ccc(NC(=O)c2cc(=O)c3ccccc3o2)cc1S(=O)(=O)N1CCCCC1	Nrf2 inh 16µM
O=C(NCC1CCCO1)c1cc(-c2ccco2)nc2ccccc12 (stereo unspecified)	Nrf2 activator 11µM
CCc1nn2c(-c3ccco3)ccnc2c1-c1ccccc1	Nrf2 activator inconclusive, Nrf2 inh inconclusive (no result: p53 reactivation, IL2 activator)
Cn1c2cc(C=O)sc2c2cnn(Cc3ccccc3F)c(=O)c21	none (no result: Nrf2 activator, BRCA1 expr up, p53 reactivation, IL2 activator)
Oc1ccc(Nc2nc3ccccc3n3cnnc23)cc1	Nrf2 inh inconclusive (no result: p53 reactivation, IL2 activator)
Cc1ncc(S(=O)(=O)c2ccccc2)c(-c2ccccc2)n1	none
COC(=O)c1cccc(-n2c(C)cc(/C=C3\SC(=O)NC3=O)c2C)c1	BRCA1 expr up 10µM (no result: A549 viability, p53 reactivation, Nrf2 inh)
Cc1n[nH]c(=S)n1/N=C/c1ccc(OCc2ccc(Cl)cc2Cl)cc1	BRCA1 expr up inconclusive, p53 reactivation inconclusive
Cc1ccc(NC(=O)CN2C(=O)NC3(CCCCC3)C2=O)cc1S(=O)(=O)N1CCOCC1	none
Cc1nc(-c2ccc(NC(=O)c3ccc(Br)o3)cc2)cs1	BRCA1 expr up 11µM, Nrf2 inh inconclusive
COc1ccc(S(=O)(=O)N2CCCCC2)cc1NCC(=O)Nc1ccc(C)cc1	Nrf2 inh 16µM
CCC(C)(C)c1ccc(OCCCC[n+]2ccc(C)cc2)c(C(C)(C)CC)c1	A549 viability inconclusive, Nrf2 inh 13µM
Cn1c(=O)c2[nH]c(CCCCCCCc3nc4ccccc4[nH]3)nc2n(C)c1=O	A549 viability inconclusive, Nrf2 inh 16µM (no result: p53 reactivation)
Cc1cc(C)cc(Nc2nc(-c3ccc(S(=O)(=O)N4CCCC4)cc3)cs2)c1	Nrf2 inh inconclusive
CC1(O)CC(c2ccc(Cl)cc2)=NN1C(=O)c1ccc([N+](=O)[O-])cc1 (stereo unspecified)	A549 viability inconclusive, Nrf2 inh 18µM
CCOC(=O)c1c(C)[nH]c(C)c1S(=O)(=O)N(C)CC(=O)Nc1cccc(C(F)(F)F)c1	none (no result: p53 reactivation, IL2 activator)
COc1ccccc1OCC(=O)N(Cc1nc(-c2ccccc2)no1)C(C)C	Nrf2 inh 13µM
COCCNC(=O)CCCn1c(SCC(=O)c2ccc(Br)cc2)nc2c(sc3ccccc32)c1=O	none (no result: BRCA1 expr up, p53 reactivation, IL2 activator)
CCCCOc1ccc(CNC(=O)CCCN2C(=O)CSc3c2c(C)nn3-c2ccccc2)cc1	Nrf2 inh 29µM (no result: p53 reactivation, IL2 activator)
Cc1ccc(C(=O)CN2C(=O)NC3(CCCCCC3)C2=O)c(C)c1	BRCA1 expr up 6.3µM, Nrf2 inh inconclusive
COc1ccc(OC)c(CNC(=O)CCCn2ccc3cc(S(=O)(=O)N4CCCC4)ccc32)c1	A549 viability inconclusive, Nrf2 inh 15µM
Cc1nn(CC(=O)NCc2ccccc2Cl)c(=O)c2nn(-c3ccccc3)c(C)c12	Nrf2 inh inconclusive (no result: BRCA1 expr up, p53 reactivation, IL2 activator)
